Data taken from the supplement of paper PMC11732987, “Enantioselective OTUD7B fragment discovery through chemoproteomics screening and high-throughput optimisation” (Communications Chemistry, 2025).

target: T1, PSMD7 (UniProt P51665); assay: log2 ratio of Biotin-Ahx-Ub-VS probe labelling (fragment/DMSO); higher = less target engagement (more negative = stronger competition), active = hit call of the paper (q ≤ 0.05, log2 ratio ≤ -1); details: compound concentration: 200 uM; treatment time: 3 h
T1 sequence (whole entry): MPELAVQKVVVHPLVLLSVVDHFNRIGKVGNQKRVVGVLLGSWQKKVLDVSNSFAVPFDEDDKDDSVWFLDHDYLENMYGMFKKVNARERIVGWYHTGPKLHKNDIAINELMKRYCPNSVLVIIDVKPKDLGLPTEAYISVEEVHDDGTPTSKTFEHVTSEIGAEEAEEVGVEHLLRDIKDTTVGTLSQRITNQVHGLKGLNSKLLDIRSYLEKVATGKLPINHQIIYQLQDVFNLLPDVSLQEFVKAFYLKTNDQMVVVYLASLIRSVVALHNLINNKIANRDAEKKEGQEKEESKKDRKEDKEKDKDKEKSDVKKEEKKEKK
Outline: (§1)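 HEK293T lysate (495 µg per sample, in Tris/CHAPS/IGEPAL buffer with protease inhibitors) was treated in triplicate with fragment at 200 µM or with DMSO for 3 h. It was then treated with Biotin-Ahx-Ub-VS (0.5 µM final) for 1 h. Labelled DUBs were NeutrAvidin-enriched, digested with LysC and trypsin, and run by diaPASEF LC-MS/MS. Spectronaut label-free quantities were global-median-normalised. Values are average log2 ratios fragment/DMSO by unpaired t-test, using proteins with ≥2 unique peptides.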

Row | SMILES | log2 ratio of Biotin-Ahx-Ub-VS probe labelling
1 | COc1cc(Cl)c(C)cc1NC(=O)CCl | -0.352 (inactive)
2 | Cl.O=C(CCl)N1CCN(Cc2ccccc2)CC1 | -0.259 (inactive)
3 | Cc1nc(CN2CCN(C(=O)CCl)CC2)cs1 | -0.333 (inactive)
4 | O=C(CCl)Nc1cc(Cl)ccc1C(=O)O | -0.0699 (inactive)
5 | CN(C(=O)CCl)c1nc2ccccc2s1 | 0.069 (inactive)
6 | O=C(CCl)NCCc1cccc2ccccc12 | 0.0665 (inactive)
7 | CCCn1nccc1NC(=O)CCl | -0.254 (inactive)
8 | CNC(=O)C1CCN(C(=O)CCl)CC1 | 0.12 (inactive)
9 | O=C(CCl)N1CCOC(c2cccc(F)c2)C1 (stereo not given) | -0.115 (inactive)
10 | Cc1c(C#N)c(NC(=O)CCl)n(Cc2ccco2)c1C | 0.0239 (inactive)
11 | O=C(CCl)N1CCC(C(=O)N2CCCCCC2)CC1 | -0.0463 (inactive)
12 | CN1C(=O)c2ccc(NC(=O)CCl)cc2C1=O | -0.0627 (inactive)
13 | C[C@H]1CN(C(=O)CCl)CCN1C(=O)c1cnn(C)c1.Cl | -0.0809 (inactive)
14 | CC1(NC(=O)CCl)CCS(=O)(=O)C1 (stereo not given) | 0.0653 (inactive)
15 | O=C(CCl)NCc1ccc(Cl)cc1 | 0.0253 (inactive)
16 | O=C(CCl)Nc1ccc(N2CCCC2=O)cc1 | -0.145 (inactive)
17 | Cc1ncsc1CCNC(=O)CCl | 0.433 (inactive)
18 | Cc1cccc(C)c1NC(=O)CCl | -0.245 (inactive)

Row | SMILES | log2 ratio of Biotin-Ahx-Ub-VS probe labelling
19 | Cc1cccc(C(CNC(=O)CCl)N2CCOCC2)c1.Cl (stereo not given) | -0.183 (inactive)
20 | Cc1cccc(NC(=O)CCl)c1C | -0.631 (inactive)
21 | Cc1cc(C2CCCN2C(=O)CCl)nn1C.Cl (stereo not given) | -0.218 (inactive)
22 | O=C(CCl)N1CCCC2CCCCC21 (stereo not given) | -0.09 (inactive)
23 | Cc1cccc(N2CCC(NC(=O)CCl)C2=O)c1 (stereo not given) | -0.248 (inactive)
24 | CC(O)CC1CCN(C(=O)CCl)CC1 (stereo not given) | -0.0764 (inactive)
25 | Cc1nc(CC2CCN(C(=O)CCl)CC2)no1 | 0.0562 (inactive)
26 | CC1Cc2ccccc2N1C(=O)CCl (stereo not given) | -0.328 (inactive)
27 | O=C(CCl)Nc1cccc(C(=O)N2CCSCC2)c1 | -0.0955 (inactive)
28 | Cl.O=C(CCl)N1CCc2ncncc2C1 | -0.0569 (inactive)
29 | NC(=O)C(Cc1ccccc1)NC(=O)CCl (stereo not given) | -0.0419 (inactive)
30 | CC(NC(=O)CCl)c1csc(-c2ccccc2)n1.Cl (stereo not given) | -0.175 (inactive)
31 | Cc1ccc(CC(NC(=O)CCl)c2ccccn2)cc1.Cl (stereo not given) | -0.125 (inactive)
32 | O=C(CCl)N[C@H]1CCS(=O)(=O)c2ccccc21 | -0.0772 (inactive)
33 | O=C(CCl)NCC(=O)N1CCCC1 | -0.18 (inactive)
34 | CC(C)n1nccc1NC(=O)CCl | -0.278 (inactive)
35 | Cc1cc(CC(C)NC(=O)CCl)n[nH]1 (stereo not given) | -0.276 (inactive)

target: UCHL1 (UniProt P09936); assay: as above; details: compound concentration: 200 uM; treatment time: 3 h
Sequence (P09936 whole entry, looked up): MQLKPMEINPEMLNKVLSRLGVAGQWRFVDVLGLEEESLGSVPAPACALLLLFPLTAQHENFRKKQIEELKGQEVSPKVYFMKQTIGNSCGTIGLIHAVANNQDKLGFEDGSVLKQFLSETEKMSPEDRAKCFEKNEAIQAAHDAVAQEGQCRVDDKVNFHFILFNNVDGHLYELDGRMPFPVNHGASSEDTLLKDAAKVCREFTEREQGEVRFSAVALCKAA
Outline: as §1

Row | SMILES | log2 ratio of Biotin-Ahx-Ub-VS probe labelling
36 | COc1cc(Cl)c(C)cc1NC(=O)CCl | -1.57 (active)
37 | Cl.O=C(CCl)N1CCN(Cc2ccccc2)CC1 | -0.902 (inactive)
38 | Cc1nc(CN2CCN(C(=O)CCl)CC2)cs1 | -1.72 (active)
39 | O=C(CCl)Nc1cc(Cl)ccc1C(=O)O | -1.38 (active)
40 | CN(C(=O)CCl)c1nc2ccccc2s1 | -0.925 (inactive)
41 | O=C(CCl)NCCc1cccc2ccccc12 | -0.978 (inactive)
42 | CCCn1nccc1NC(=O)CCl | -0.343 (inactive)
43 | CNC(=O)C1CCN(C(=O)CCl)CC1 | -0.544 (inactive)
44 | O=C(CCl)N1CCOC(c2cccc(F)c2)C1 (stereo not given) | -1.68 (active)
45 | Cc1c(C#N)c(NC(=O)CCl)n(Cc2ccco2)c1C | -1.43 (active)
46 | O=C(CCl)N1CCC(C(=O)N2CCCCCC2)CC1 | -1.19 (active)
47 | CN1C(=O)c2ccc(NC(=O)CCl)cc2C1=O | -1.24 (active)
48 | C[C@H]1CN(C(=O)CCl)CCN1C(=O)c1cnn(C)c1.Cl | -2.38 (active)
49 | CC1(NC(=O)CCl)CCS(=O)(=O)C1 (stereo not given) | -2.03 (active)
50 | O=C(CCl)NCc1ccc(Cl)cc1 | -1.24 (active)
51 | O=C(CCl)Nc1ccc(N2CCCC2=O)cc1 | -1.1 (active)
52 | Cc1ncsc1CCNC(=O)CCl | -1.31 (active)
53 | Cc1cccc(C)c1NC(=O)CCl | -1.48 (active)

Row | SMILES | log2 ratio of Biotin-Ahx-Ub-VS probe labelling
54 | Cc1cccc(C(CNC(=O)CCl)N2CCOCC2)c1.Cl (stereo not given) | -1.07 (active)
55 | Cc1cccc(NC(=O)CCl)c1C | -0.766 (inactive)
56 | Cc1cc(C2CCCN2C(=O)CCl)nn1C.Cl (stereo not given) | -1.54 (active)
57 | O=C(CCl)N1CCCC2CCCCC21 (stereo not given) | -1.06 (active)
58 | Cc1cccc(N2CCC(NC(=O)CCl)C2=O)c1 (stereo not given) | -1.87 (active)
59 | CC(O)CC1CCN(C(=O)CCl)CC1 (stereo not given) | -1.53 (active)
60 | Cc1nc(CC2CCN(C(=O)CCl)CC2)no1 | -1.96 (active)
61 | CC1Cc2ccccc2N1C(=O)CCl (stereo not given) | -1.4 (active)
62 | O=C(CCl)Nc1cccc(C(=O)N2CCSCC2)c1 | -0.784 (inactive)
63 | Cl.O=C(CCl)N1CCc2ncncc2C1 | -0.583 (inactive)
64 | NC(=O)C(Cc1ccccc1)NC(=O)CCl (stereo not given) | -1.73 (active)
65 | CC(NC(=O)CCl)c1csc(-c2ccccc2)n1.Cl (stereo not given) | -1.3 (active)
66 | Cc1ccc(CC(NC(=O)CCl)c2ccccn2)cc1.Cl (stereo not given) | -0.621 (inactive)
67 | O=C(CCl)N[C@H]1CCS(=O)(=O)c2ccccc21 | -1.5 (active)
68 | O=C(CCl)NCC(=O)N1CCCC1 | -1.42 (active)
69 | CC(C)n1nccc1NC(=O)CCl | -1.45 (active)
70 | Cc1cc(CC(C)NC(=O)CCl)n[nH]1 (stereo not given) | -0.533 (inactive)
